Unmarked numbers belong to inactive results. Results filed as inconclusive are left out. A call without a number means that no potency is given here. The source made the active and inactive calls. Unless noted, calls come from the whole dose curve; as a rule, active = well fitted curve in the direction sought with a large enough effect; inconclusive = small, poorly fitted or top-dose-only effect, or another doubt; inactive = no such curve, though single readings can be large; an effect the other way counts as inactive or inconclusive.
What was measured:
[1] = AP1 Signaling Pathway (AID 357; active = well fitted curve in either direction with a large enough effect, not every such curve was filed as active;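 note: ME-180 reporter cells stimulated with EGF at its EC50 level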); settings: ME-180 AP-1-bla reporter, EGF-induced, beta-lactamase ratio, 5 h; at 7.69 µM (top of the series) unless noted
Method in brief: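 Beta-lactamase reporter under AP-1 response element, ME-180 background. Stimulus: EC50 EGF. Compound exposure 5 h, 37 °C. Detection: CCF4, 2.5 h RT, 460/530 nm. Values: AC50 from titration.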

[2] = molecular target: Cytochrome P450 1A2 (Homo sapiens) (UniProt P05177); experiment: p450-cyp1a2 (AID 410; calls by dose curve)
Chain of Cytochrome P450 1A2 (Homo sapiens) (P05177 whole entry, looked up): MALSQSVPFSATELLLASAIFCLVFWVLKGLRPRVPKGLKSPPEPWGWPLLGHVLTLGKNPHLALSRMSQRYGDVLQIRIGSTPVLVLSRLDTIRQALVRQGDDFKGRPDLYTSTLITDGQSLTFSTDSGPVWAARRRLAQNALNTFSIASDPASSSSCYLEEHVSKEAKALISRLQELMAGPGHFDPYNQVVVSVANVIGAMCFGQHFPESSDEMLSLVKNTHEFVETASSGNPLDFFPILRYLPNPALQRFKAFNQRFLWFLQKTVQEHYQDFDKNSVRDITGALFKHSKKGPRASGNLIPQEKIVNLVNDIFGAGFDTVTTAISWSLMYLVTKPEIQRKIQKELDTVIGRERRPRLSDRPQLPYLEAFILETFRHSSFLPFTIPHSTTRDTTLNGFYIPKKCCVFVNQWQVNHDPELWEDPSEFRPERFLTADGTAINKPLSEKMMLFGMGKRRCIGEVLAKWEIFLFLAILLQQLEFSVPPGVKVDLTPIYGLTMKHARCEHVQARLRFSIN
Method in brief: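 20nM CYP1A2, 100uM Luciferin-ME (=Km), 100mM KPO4; cpd 10 min RT; +NADPH regen, 60 min RT; stop/detect 20 min; luminescence. Normalized to furafylline 57 uM = full inhibition.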

[3] = NFAT Signaling Pathway (AID 444; active = well fitted curve in either direction with a large enough effect, not every such curve was filed as active;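 note: carbachol stimulus at about its EC50 of 1 µM final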); settings: Jurkat NFAT-bla M1, carbachol, beta-lactamase ratio, 5 h; at 7.69 µM (top of the series) unless noted
Method in brief: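 Jurkat cells with NFAT-driven β-lactamase reporter and co-expressed M1 receptor, stimulated with carbachol (final 1 uM, ~EC50), compound titration, 5 h at 37 °C. CCF4 loaded 1 h at RT; 460/530 nm ratio gave %activity and AC50.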

[4] = Stat Signaling Pathway (AID 446; active = well fitted curve in either direction with a large enough effect, not every such curve was filed as active;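 note: ME-180 cervical cancer cells given 40 pM IL-6 alongside compound; SIE-controlled beta-lactamase reporter measured as 460/530 nm FRET emission ratio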); settings: ME-180 SIE beta-lactamase reporter, IL-6 stimulated, 5 h; at 7.69 µM (top of the series) unless noted
Method in brief: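 Compound effects on IL-6-induced STAT reporter activity were measured in ME-180 cells. After overnight culture, cells were co-treated with 40 pM IL-6 for 5 hrs before beta-lactamase substrate loading at room temperature.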

[5] = molecular target: Glucocorticoid receptor (Homo sapiens) (UniProt P04150); experiment: GR-GFP Redistribution (AID 450;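 active = compounds whose dose series gives a full or clear partial fitted curve of increased nuclear translocation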; note: potency is the fitted concentration of half-maximal effect); settings: U2OS GR-GFP nuclear translocation, laser cytometry, 2 h
Chain of Glucocorticoid receptor (Homo sapiens) (P04150 whole entry, looked up, the tested form may be a part): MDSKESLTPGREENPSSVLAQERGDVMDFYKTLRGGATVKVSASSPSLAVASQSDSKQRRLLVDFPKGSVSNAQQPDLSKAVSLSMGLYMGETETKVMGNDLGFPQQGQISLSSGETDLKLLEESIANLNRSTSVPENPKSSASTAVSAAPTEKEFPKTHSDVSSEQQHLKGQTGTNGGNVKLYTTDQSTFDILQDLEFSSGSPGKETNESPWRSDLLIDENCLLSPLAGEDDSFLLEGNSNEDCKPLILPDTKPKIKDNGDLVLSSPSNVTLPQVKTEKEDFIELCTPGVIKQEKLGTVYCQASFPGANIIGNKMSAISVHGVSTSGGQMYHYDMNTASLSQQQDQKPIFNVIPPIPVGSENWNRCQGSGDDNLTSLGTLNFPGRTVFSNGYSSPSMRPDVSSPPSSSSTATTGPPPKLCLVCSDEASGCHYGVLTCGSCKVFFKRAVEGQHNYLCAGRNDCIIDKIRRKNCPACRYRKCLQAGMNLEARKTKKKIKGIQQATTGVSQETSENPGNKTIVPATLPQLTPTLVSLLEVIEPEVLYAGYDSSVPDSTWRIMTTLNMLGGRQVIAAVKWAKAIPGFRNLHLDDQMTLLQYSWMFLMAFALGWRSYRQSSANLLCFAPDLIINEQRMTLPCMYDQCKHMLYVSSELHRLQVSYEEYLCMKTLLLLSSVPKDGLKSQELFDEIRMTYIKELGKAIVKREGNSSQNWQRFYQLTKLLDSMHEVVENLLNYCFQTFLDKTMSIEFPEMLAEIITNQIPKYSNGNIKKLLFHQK

[6] = molecular target: Glucocorticoid receptor (Homo sapiens) (UniProt P04150); experiment: GR-EFC Redistribution (AID 451; calls by dose curve; note: potency is the fitted concentration of half-maximal effect); settings: CHO-K1 GR-EFC translocation, beta-gal luminescence, 2 h
Method in brief: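 CHO-K1 cells expressing nuclear EA and GR-ED fragments of b-gal; compounds titrated up to 46 uM final, 2 h at 37 C. GR nuclear translocation read as complemented b-gal luminescence after 1 h RT detection.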

[7] = molecular target: 3',5'-cyclic-AMP phosphodiesterase 4B (Homo sapiens) (UniProt Q07343); experiment: qHTS Assay for Inhibitors of PDE-IV (AID 607; active = well fitted activation curve with a large enough effect in the main read-out, with a control signal flat, not every such curve was filed as active)
Chain of 3',5'-cyclic-AMP phosphodiesterase 4B (Homo sapiens) (Q07343 whole entry, looked up): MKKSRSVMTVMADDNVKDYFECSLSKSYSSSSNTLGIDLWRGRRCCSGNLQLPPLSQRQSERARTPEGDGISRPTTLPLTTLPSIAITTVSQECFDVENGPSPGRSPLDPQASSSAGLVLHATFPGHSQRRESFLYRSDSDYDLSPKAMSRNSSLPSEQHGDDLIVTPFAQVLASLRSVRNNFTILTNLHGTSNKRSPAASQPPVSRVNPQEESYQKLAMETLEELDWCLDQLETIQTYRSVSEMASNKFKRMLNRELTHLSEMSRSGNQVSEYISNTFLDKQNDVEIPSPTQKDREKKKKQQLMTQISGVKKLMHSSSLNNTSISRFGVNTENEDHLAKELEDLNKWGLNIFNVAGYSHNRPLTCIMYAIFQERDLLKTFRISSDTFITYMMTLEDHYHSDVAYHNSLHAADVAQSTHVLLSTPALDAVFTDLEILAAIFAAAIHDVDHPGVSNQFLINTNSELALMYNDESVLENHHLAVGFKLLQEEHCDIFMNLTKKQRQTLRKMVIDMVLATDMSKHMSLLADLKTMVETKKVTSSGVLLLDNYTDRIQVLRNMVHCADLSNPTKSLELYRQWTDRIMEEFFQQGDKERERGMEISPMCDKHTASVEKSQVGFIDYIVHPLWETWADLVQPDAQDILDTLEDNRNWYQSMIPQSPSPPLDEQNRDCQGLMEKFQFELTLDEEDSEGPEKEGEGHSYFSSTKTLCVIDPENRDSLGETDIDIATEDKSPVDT
Method in brief: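 ACTOne HEK293 cells carry a modified cAMP-gated CNG channel and express endogenous PDE4; plated 1000 cells/well, compounds up to 22.9 uM final. Membrane-potential dye fluorescence (ex 535/em 590) was read; parental cells received 10 uM forskolin + 100 uM RO 20-1724.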

[8] = molecular target: Guanine nucleotide-binding protein G(i) subunit alpha-1 (Homo sapiens) (UniProt P63096); experiment: qHTS Assay for Inhibitors of RGS12 GoLoco Motif Activity (Green Fluorophore) (AID 879);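 note: negative values mean loss of peptide binding seen as reduced polarization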
Chain of Guanine nucleotide-binding protein G(i) subunit alpha-1 (Homo sapiens) (P63096 whole entry, looked up): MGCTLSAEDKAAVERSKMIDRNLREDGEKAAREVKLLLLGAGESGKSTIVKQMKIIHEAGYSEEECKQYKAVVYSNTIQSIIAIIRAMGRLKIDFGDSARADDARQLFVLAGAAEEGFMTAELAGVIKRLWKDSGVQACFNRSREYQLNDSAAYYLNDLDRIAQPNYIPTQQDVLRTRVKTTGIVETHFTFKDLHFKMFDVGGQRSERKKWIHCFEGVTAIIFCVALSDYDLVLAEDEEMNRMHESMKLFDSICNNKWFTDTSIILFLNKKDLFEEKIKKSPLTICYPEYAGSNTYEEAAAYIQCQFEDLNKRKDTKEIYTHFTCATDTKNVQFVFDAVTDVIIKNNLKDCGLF
Method in brief: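 A drop in FITC polarization marked displacement of the FITC-tagged RGS12 GoLoco peptide (10 nM) from Gαi1 (50 nM). Compounds were incubated 10 min at room temperature in Tris pH 7.5 buffer containing 150 mM NaCl, 0.1 mM GDP and 0.05% NP40; unlabeled peptide titration served as control.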

[9] = molecular target: Cytochrome P450 3A4 (Homo sapiens) (UniProt P08684); experiment: qHTS Assay for Activators of Cytochrome P450 3A4 (AID 885); note: nearly all actives have a fitted effect of over 65% in size
Chain of Cytochrome P450 3A4 (Homo sapiens) (P08684 whole entry, looked up): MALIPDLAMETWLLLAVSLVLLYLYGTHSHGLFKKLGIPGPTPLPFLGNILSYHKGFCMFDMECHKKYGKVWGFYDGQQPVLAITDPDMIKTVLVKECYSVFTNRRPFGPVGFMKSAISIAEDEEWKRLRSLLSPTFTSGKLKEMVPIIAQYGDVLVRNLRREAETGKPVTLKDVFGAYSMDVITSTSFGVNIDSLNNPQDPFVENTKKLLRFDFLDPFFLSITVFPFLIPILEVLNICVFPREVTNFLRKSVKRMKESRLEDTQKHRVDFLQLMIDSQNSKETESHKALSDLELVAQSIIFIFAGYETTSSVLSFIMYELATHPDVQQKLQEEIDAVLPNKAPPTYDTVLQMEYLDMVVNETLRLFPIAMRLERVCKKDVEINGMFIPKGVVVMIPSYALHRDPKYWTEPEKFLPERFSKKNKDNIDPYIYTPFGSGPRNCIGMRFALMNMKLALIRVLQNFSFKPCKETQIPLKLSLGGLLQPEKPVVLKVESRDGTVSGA
Method in brief: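 CYP3A4 activity: Luciferin-PPXE O-dealkylation, 25uM substrate, 200mM KPO4, RT throughout. Read-out is luciferase luminescence; higher values reflect activation.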

[10] = qHTS Assay for Identification of Small Molecule Agonists for Thrombopoietin (TPO) Signaling Pathway (AID 917)
Method in brief: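 Ba/F3 (mouse) + hTPO receptor + GpIIb-promoter luciferase; IL-3 withdrawn overnight; compound + 26 pM TPO (EC50), 24 hrs, 37 C, 5% CO2; Steadylite luminescence, 10 min RT.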

[11] = molecular target: Muscarinic acetylcholine receptor M1 (Rattus norvegicus) (UniProt P08482); experiment: qHTS Assay for Antagonists of Acetylcholine Muscarinic M1 Receptor: Measurement of IP-One Response (AID 944); note: nearly all actives have a fitted effect of over 75% in size
Chain of Muscarinic acetylcholine receptor M1 (Rattus norvegicus) (P08482 whole entry, looked up): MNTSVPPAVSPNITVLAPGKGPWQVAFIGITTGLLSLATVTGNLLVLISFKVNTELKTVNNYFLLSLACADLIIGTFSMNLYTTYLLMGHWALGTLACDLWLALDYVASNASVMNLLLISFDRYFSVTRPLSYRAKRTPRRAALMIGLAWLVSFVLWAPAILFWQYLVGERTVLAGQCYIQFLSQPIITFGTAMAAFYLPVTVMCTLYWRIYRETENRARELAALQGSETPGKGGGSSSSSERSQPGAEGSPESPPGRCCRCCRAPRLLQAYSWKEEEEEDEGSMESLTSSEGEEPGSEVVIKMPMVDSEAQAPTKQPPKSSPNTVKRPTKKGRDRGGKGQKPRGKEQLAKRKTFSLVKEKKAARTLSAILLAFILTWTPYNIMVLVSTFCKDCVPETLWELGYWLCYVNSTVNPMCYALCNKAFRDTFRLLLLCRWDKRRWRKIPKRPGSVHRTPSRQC
Method in brief: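 Read-out: HTRF competition between d2-IP1 and Eu-cryptate anti-IP1 antibody, emission 620 and 665 nm. Stimulus was carbachol, EC80 (200 nM), for 30 min in M1-CHO cells (rat receptor), after 10 min compound pre-treatment.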

[12] = molecular target: Pyruvate kinase (Leishmania mexicana) (UniProt Q27686); experiment: qHTS Validation Assay for Inhibitors of Leishmania Mexicana Pyruvate Kinase (AID 945)
Chain of Pyruvate kinase (Leishmania mexicana) (Q27686 2-499 E452W): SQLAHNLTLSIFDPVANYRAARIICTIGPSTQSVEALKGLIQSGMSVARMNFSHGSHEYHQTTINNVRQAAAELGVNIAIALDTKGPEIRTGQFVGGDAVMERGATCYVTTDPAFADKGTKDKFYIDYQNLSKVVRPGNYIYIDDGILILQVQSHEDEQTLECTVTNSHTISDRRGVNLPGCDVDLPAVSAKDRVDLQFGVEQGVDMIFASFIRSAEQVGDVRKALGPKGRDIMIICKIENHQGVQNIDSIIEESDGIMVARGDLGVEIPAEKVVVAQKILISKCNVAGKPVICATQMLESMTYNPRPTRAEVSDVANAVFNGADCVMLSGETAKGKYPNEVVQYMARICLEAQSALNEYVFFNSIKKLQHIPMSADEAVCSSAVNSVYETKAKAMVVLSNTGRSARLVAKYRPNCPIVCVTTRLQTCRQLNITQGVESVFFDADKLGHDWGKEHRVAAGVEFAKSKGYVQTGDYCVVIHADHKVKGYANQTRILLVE
Method in brief: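 Pyruvate kinase activity of E451W LmPYK (0.2 nM) was followed as ATP output after 1 h at room temperature with 0.5 mM PEP and 0.1 mM ADP, detected by PKLight luminescence.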

[13] = molecular target: Pyruvate kinase PKM (Homo sapiens) (UniProt P14618); experiment: qHTS Assay for Activators of Human Muscle Pyruvate Kinase (AID 954; active = well fitted curve in the direction sought with a large enough effect, not every such curve was filed as active)
Chain of Pyruvate kinase PKM (Homo sapiens) (P14618 whole entry, looked up): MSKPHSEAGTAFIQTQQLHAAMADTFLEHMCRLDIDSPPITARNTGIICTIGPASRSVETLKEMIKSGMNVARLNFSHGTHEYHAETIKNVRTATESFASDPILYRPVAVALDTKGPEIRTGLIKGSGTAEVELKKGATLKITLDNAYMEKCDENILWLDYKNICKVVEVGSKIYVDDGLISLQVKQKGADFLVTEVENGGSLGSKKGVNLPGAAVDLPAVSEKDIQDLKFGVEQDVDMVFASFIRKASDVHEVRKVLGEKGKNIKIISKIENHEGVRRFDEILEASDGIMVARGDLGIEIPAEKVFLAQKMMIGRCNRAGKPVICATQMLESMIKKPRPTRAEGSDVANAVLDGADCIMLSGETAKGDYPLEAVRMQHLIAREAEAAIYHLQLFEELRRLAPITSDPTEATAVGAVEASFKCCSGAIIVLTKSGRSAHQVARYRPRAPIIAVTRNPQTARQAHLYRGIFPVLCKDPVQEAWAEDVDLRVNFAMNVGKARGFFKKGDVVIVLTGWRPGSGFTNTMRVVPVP
Method in brief: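 A coupled luminescent readout tracked ATP made from ADP by purified PKM2. Final conditions included 0.1 nM enzyme, PEP and ADP at 0.5 and 0.1 mM, pH 7.2 imidazole buffer with BSA, and a one-hour room-temperature reaction.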

[14] = molecular target: Alpha-galactosidase A (Homo sapiens) (UniProt P06280); experiment: Counterscreen for Glucocerebrosidase Inhibitors: qHTS Assay for Human alpha-Galactosidase at pH 4.5 (AID 992)
Chain of Alpha-galactosidase A (Homo sapiens) (P06280 whole entry, looked up): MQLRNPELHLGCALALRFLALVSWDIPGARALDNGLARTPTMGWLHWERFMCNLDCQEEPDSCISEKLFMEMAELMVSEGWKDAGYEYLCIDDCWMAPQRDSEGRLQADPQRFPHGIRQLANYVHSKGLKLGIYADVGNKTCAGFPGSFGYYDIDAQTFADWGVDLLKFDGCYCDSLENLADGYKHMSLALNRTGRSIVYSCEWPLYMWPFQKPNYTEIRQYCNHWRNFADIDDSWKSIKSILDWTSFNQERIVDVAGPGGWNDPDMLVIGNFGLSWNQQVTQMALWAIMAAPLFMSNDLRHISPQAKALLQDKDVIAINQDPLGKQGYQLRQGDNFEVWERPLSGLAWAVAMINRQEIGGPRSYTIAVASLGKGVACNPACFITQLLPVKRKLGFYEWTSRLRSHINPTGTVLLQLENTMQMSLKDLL
Method in brief: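 Citrate buffer pH 4.5, Tween-20 0.005%. Enzyme 2 nM, substrate 80 uM, 20 min RT. Stop pH 10. Fluorescence Ex 365/Em 440. AC50 by Hill fit.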

[15] = molecular target: alpha-glucosidase (Oryza sativa, rice) (UniProt Q653V4); experiment: Counterscreen for Glucocerebrosidase Inhibitors: qHTS Assay for Rice alpha-Glucosidase at pH 5.0 (AID 997)
Method in brief: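 Endpoint fluorogenic assay at pH 5.0: compounds (0.7 nM to 77 uM) titrated against 4 nM rice enzyme and 400 uM 4-MU-alpha-glucoside for 20 min at room temperature; NaOH/glycine stop, read ex 365/em 440 nm, Hill-fitted AC50.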

[16] = molecular target: Cytochrome P450 2C9 (Homo sapiens) (UniProt P11712); experiment: qHTS Assay for Inhibitors and Substrates of Cytochrome P450 2C9 (AID 883); note: nearly all actives have a fitted effect of over 60% in size
Method in brief: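 Human CYP2C9 (10nM) with Luciferin-H at 100uM (its KM) in 25mM KPO4; compound preincubated 10 min at 37C, then NADPH regeneration for 60 min at 37C. Luciferin read by luminescence after detection reagent; normalized to 57uM sulphaphenazole as full inhibition.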

[17] = molecular target: Cytochrome P450 2D6 (Homo sapiens) (UniProt P10635); experiment: qHTS Assay for Inhibitors and Substrates of Cytochrome P450 2D6 (AID 891); note: nearly all actives have a fitted effect of over 60% in size; note: potency is the fitted concentration of half-maximal effect;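 for activity change, negative = inhibition: luciferin methyl ether substrate demethylated by CYP2D6 with NADPH regeneration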
Method in brief: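 Luminescent read-out of luciferin formed by 5 nM human CYP2D6 demethylating 30 uM Luciferin-ME EGE (Km level) over 60 min at room temperature after NADPH regeneration addition. Data normalized to full inhibition by 1.43 uM quinidine.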

[18] = molecular target: Cytochrome P450 2C19 (Homo sapiens) (UniProt P33261); experiment: qHTS Assay for Inhibitors and Substrates of Cytochrome P450 2C19 (AID 899); note: nearly all actives have a fitted effect of over 60% in size
Method in brief: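 5 nM human CYP2C19 with 10uM Luciferin-H EGE (at KM) in 50mM KPO4, compound preincubated 10 min at 37C, then NADPH regeneration for 60 min at 37C. Luciferin read by luminescence after detection reagent; normalized to 57uM ketoconazole as full inhibition.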

[19] = molecular target: Mitogen-activated protein kinase 10 (Mus musculus) (UniProt Q61831); experiment: JNK3 AlphaScreen Assay (AID 530; active = well fitted curve in either direction with a large enough effect, not every such curve was filed as active;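 note: kinase came from lysate of stimulated human HepG2 cells; signal reports phosphorylation of biotinylated GST-cJun 1-79 at Ser73 with 10 µM ATP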)
Method in brief: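 HepG2 lysate (IL-1b/TNFa pre-activated) + biotin-GST-cJun 1-79 + anti-pSer73 cJun; cpd titration, 15 min RT; ATP 10 uM start; Tris pH 7.6, MgCl2, DTT, vanadate; beads in EDTA buffer; AlphaScreen.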

[20] = qHTS Assay for Identification of Small Molecule Antagonists for NFkB Signaling Pathway (AID 895; active = well fitted inhibition curve with a large enough effect in the signal ratio, with a control signal flat, not every such curve was filed as active; the % refers to the signal ratio)
Method in brief: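 ME-180 NFkB-bla cells (beta-lactamase under NFkB response element), plated overnight, treated with compound then 10 pM TNF alpha (about EC50) for 5 hrs at 37 C. LiveBLAzer FRET read at 460/530 nm emission, 405 nm excitation.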

O=c1ccn([C@@H]2O[C@@H](COP(=O)(O)OP(=O)(O)O)[C@H](O)[C@@H]2O)c(=O)[nH]1
activity change, negative = inhibition [1]: 4.38% [at 38 µM]
Potency [2]: inactive
activity change, negative = inhibition [3]: -1.51% [at 38 µM]
activity, negative = inhibition [4]: 11.6% [at 38 µM]
Potency [5]: > 46 µM
Potency [6]: > 46 µM
Potency [7]: inactive
outcome [8]: inactive
Potency [9]: inactive
outcome [10]: inactive
Potency [11]: inactive
outcome [12]: inactive
outcome [13]: inactive
outcome [14]: inactive
Potency [15]: inactive

N[C@@H](C(=O)O)[C@H](O)C(=O)O
activity change, negative = inhibition [1]: -4.8% [at 38 µM]
Potency [2]: inactive
activity change, negative = inhibition [3]: -3.19% [at 38 µM]
activity, negative = inhibition [4]: 8.48% [at 38 µM]
Potency [5]: > 46 µM
Potency [6]: > 46 µM
Potency [7]: inactive
Potency [16]: inactive
Potency [17]: inactive
Potency [18]: inactive

Nc1nc(Cl)nc2c1ncn2[C@@H]1O[C@@H](CO)[C@@H](O)[C@H]1O
activity change, negative = inhibition [1]: -7.62% [at 38 µM]
Potency [2]: inactive
activity change, negative = inhibition [3]: 2.55% [at 38 µM]
activity, negative = inhibition [4]: 7.39% [at 38 µM]
Potency [5]: > 46 µM
Potency [6]: > 46 µM
Potency [19]: inactive
outcome [8]: inactive
Potency [11]: inactive
outcome [13]: inactive
outcome [14]: inactive
Potency [15]: inactive

C[C@]12C=CC(=O)C=C1CC[C@@H]1[C@H]3C[C@@H](O)[C@](O)(C(=O)CO)[C@]3(C)C[C@H](O)[C@]12F
activity change, negative = inhibition [1]: -12.2% [at 38 µM]
Potency [2]: inactive
activity change, negative = inhibition [3]: -3.19% [at 38 µM]
activity, negative = inhibition [4]: -15.9% [at 38 µM]
Potency [5]: 0.223 µM (active)
Potency [6]: 0.273 µM (active)
Potency [19]: inactive
Potency [7]: inactive
Potency [17]: inactive

CC(C)[C@H]1C(=O)C(C(N)=O)=C(O)[C@]2(O)C(=O)C3=C(O)c4c(O)ccc(N(C)C)c4C[C@H]3C[C@@H]12
activity change, negative = inhibition [1]: 0.478% [at 38 µM]
Potency [2]: inactive
activity change, negative = inhibition [3]: 8.64% [at 38 µM]
activity, negative = inhibition [4]: 1.38% [at 38 µM]
Potency [5]: > 46 µM
Potency [6]: > 46 µM
Potency [7]: inactive
outcome [8]: inactive
Potency [20]: inactive
Potency [11]: inactive
outcome [12]: inactive
outcome [13]: inactive
outcome [14]: inactive
Potency [15]: inactive

O=C(Oc1ccc2c(c1)CN(Cc1ccccc1)CO2)c1ccccc1
activity change, negative = inhibition [1]: 10.8%
activity change, negative = inhibition [2]: -14.3% [at 2.29 µM]
activity change, negative = inhibition [3]: 13.3%
activity, negative = inhibition [4]: 2.87%
Potency [5]: > 46 µM
Potency [6]: > 9.22 µM
Potency [19]: inactive
Potency [7]: inactive
Potency [9]: inactive
Potency [17]: 0.501 µM (active)

CCNC(=O)[C@@H]1O[C@@H](n2cnc3c(NCc4ccccc4)ncnc32)[C@@H](O)[C@H]1O
activity change, negative = inhibition [1]: -7.35% [at 38 µM]
Potency [2]: inactive
activity change, negative = inhibition [3]: 17% [at 38 µM]
activity, negative = inhibition [4]: -20.4% [at 38 µM]
Potency [5]: > 46 µM
Potency [6]: > 46 µM
Potency [19]: inactive
Potency [7]: inactive
Potency [16]: inactive
Potency [18]: inactive

Nc1ncnc2c1ncn2[C@@H]1O[C@@H](C(=O)NC2CC2)[C@H](O)[C@@H]1O
activity change, negative = inhibition [1]: -9.63% [at 38 µM]
Potency [2]: inactive
activity change, negative = inhibition [3]: -15.3% [at 38 µM]
activity, negative = inhibition [4]: -7% [at 38 µM]
Potency [5]: > 46 µM
Potency [6]: > 46 µM
Potency [19]: inactive
outcome [8]: inactive
Potency [9]: inactive
outcome [10]: inactive
Potency [11]: inactive
outcome [13]: inactive
Potency [15]: inactive

[N-]=[N+]=Nc1ccc(C(=O)CSC[C@@H](NC(=O)CC[C@@H](N)C(=O)O)C(=O)NCC(=O)O)cc1
activity change, negative = inhibition [1]: -0.0447% [at 38 µM]
Potency [2]: inactive
activity change, negative = inhibition [3]: -3.2% [at 38 µM]
activity, negative = inhibition [4]: 10.6% [at 38 µM]
Potency [5]: > 46 µM
Potency [6]: > 46 µM
Potency [7]: inactive
outcome [8]: inactive
Potency [20]: inactive
outcome [10]: inactive
Potency [11]: inactive
outcome [13]: inactive
outcome [14]: inactive
Potency [15]: inactive

N[C@@H]1C=CC=C(C(=O)O)C1
activity change, negative = inhibition [1]: -1.23% [at 38 µM]
Potency [2]: inactive
activity change, negative = inhibition [3]: 5.33% [at 38 µM]
activity, negative = inhibition [4]: 16.2% [at 38 µM]
Potency [5]: > 46 µM
Potency [6]: > 46 µM
Potency [7]: inactive
outcome [8]: inactive
Potency [20]: inactive
outcome [10]: inactive
outcome [12]: inactive
outcome [13]: inactive
Potency [15]: inactive

— PubChem BioAssay (NCATS)
